{"source": "PubChem BioAssay (NCI)", "note": "Compounds without any hit were thinned out: in the full panel of roughly 83,000, 20% have a hit.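 Values shown are percent growth following 48 h exposure of cells in 96-well plates to a single concentration of compound; below 10 was considered active.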 Calls of active or inactive are those of the source.", "data": [{"system": "MALME-3M melanoma", "experiment": "NCI-60 one-dose screen, 48 h (100 = growth as untreated, 0 = no growth, -100 = all killed)", "conditions": "10 µM unless noted", "values": [{"smiles": "Cc1cccc(/C=C/C(=O)Nc2ncc(Cc3cccc(C)c3)s2)c1", "growth": "33.6% (inactive)"}, {"smiles": "C=C(C=O)[C@@H]1CC[C@]2(C)[C@H](CC=C3[C@H]4[C@@H](C)[C@H](C)CC[C@]4(C(=O)OC)CC[C@]32C)[C@@]1(C)CCC#N", "growth": "-63.6% (active)"}, {"smiles": "CCn1c2ccccc2c2cc(-n3nncc3-c3ccccc3)ccc21", "growth": "56.3% (inactive)"}, {"smiles": "COc1ccc(COc2ccc(/C=C3\\C(=O)Nc4ccccc43)cc2OC)cc1", "growth": "99.7% (inactive)"}, {"smiles": "C[C@@H]1C[C@H]2C(=O)O[C@@H](C)C(NC(=O)[C@H](Cc3cc(F)cc(F)c3)NC(=O)Nc3ccc(C4CC4)cc3F)C(=O)N3CCC[C@H]3C(=O)N3CCCC[C@H]3C(=O)N[C@@H](CO)C(=O)N2C1", "note": "(stereo not given in full)", "growth": "36.9% (inactive)"}, {"smiles": "CCOC(=O)c1c(Nc2ccccc2)nn2c(-c3ccccc3)ccnc12", "growth": "105% (inactive)"}, {"smiles": "NS(=O)(=O)c1ccc(-n2cc(-c3cccc(NC(=O)c4ccc(N5CCOCC5)c(C(F)(F)F)c4)c3)nn2)cc1", "growth": "43.8% (inactive)"}, {"smiles": "C#Cc1nc(/C=C/C(=O)c2nccn2C)cs1", "growth": "-75.6% (active)"}, {"smiles": "Cc1ccc(-c2nnc(SCc3ccc(O)c4ncccc34)o2)cc1", "growth": "1.77% (active)"}, {"smiles": "COc1ccc(Cn2cc3c(c2-c2cc(OC)c(OC)c(OC)c2)CCc2c(CN4CCCC4)noc2-3)cc1", "growth": "19% (inactive)"}]}]}
